Measurements: PubChem BioAssay AID2013 (Sanford-Burnham Center for Chemical Genomics, 2009)
Among all 290,000 compounds or so, about 370 (0.13%) were called active.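 Rule for the calls: active = spots per cell inhibited over 60%, with over 100 cells counted and total cytoplasm intensity under 500,000; inconclusive = wells with under 100 cells, flagged as likely toxic; inactive = the rest.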 For the sample, actives were picked, then their nearest neighbours and some compounds at random. Potency and affinity values are given separately.

What follows are molecules tested against G-protein coupled receptor 55 (Homo sapiens) (UniProt Q9Y2T6) (assay: inhibition of LPI-stimulated GPR55 beta-arrestin translocation – imaging, U2OS, beta-arrestin-GFP, LPI agonist, primary screen (AID 2013;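 note: U2OS cells stably carrying GPR55 and arrestin-GFP stimulated by 5 µM LPI near EC80; imaged beta-arrestin-GFP aggregate spots per cell after agonist stimulation; plate controls were LPI-stimulated DMSO wells for no effect and DMSO wells without LPI for full effect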)). Details: LPI antagonism, at 10 µM, hits give high values.
Sequence of G-protein coupled receptor 55 (Homo sapiens) (Q9Y2T6 whole entry, looked up): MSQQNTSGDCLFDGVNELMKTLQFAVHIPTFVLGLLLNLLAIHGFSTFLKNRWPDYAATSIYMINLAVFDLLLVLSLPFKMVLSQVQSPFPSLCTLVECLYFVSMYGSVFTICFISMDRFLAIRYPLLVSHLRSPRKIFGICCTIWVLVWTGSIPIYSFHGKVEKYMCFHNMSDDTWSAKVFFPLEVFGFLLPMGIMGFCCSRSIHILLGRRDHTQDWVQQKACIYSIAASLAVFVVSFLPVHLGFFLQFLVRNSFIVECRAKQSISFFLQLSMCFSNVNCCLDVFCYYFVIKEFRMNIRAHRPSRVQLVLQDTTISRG
In the case of `Cc1cc(C)nc(Nc2n[nH]c(-c3ccccc3Cl)n2)n1`, the inhibition is reported as 0.2% (inactive).
With `Oc1ccc(/C=N/Nc2nc(-c3cccnc3)nc3ccccc23)c(O)c1` the inhibition was 1.9% (inactive).
`N#CC1=C2N=C(N)c3ccccc3N2C2=C(C(=O)CCC2)C1c1ccc(Cl)cc1` (stereo not drawn) was tested, and the inhibition was 86.9% (inactive).
In the case of `COc1ccccc1NC(=O)Nc1ccnn1C1CCCCC1`, the inhibition is reported as 0.2% (inactive).
`c1ccc(-c2nc(N3CCN(c4ccccc4)CC3)nc(-n3ccnc3)n2)cc1` was tested, and the inhibition was 24.6% (inactive).
With `Cc1cc(NC(=O)NC2CCCN2S(=O)(=O)c2ccc(Cl)cc2)no1` (stereo not drawn) the inhibition was 8.3% (inactive).
In the case of `COc1ccc(C(CCNCc2ccccc2)c2ccc(F)cc2)cc1` (stereo not drawn), the inhibition is reported as 37.5% (inactive).
For `CC(C)(C)n1nnnc1C(c1cccnc1)N(Cc1ccccc1)Cc1cccs1` (stereo not drawn), the inhibition was 59.7% (inactive).
`Cn1c(=O)n(C/C=C/c2ccccc2)c(=O)c2c1nc1n2CCCN1Cc1ccccc1` was tested, and the inhibition was 12.5% (inactive).
With `CCOC(=O)C1=C(c2ccccc2)NC(=O)NC1c1ccc(OC)cc1OC` (stereo not drawn) the inhibition was 11.3% (inactive).
In the case of `O=C1C2C3C=CC(C3)C2C(=O)N1CCCCCCN1C(=O)C2C3C=CC(C3)C2C1=O` (stereo not drawn), the inhibition is reported as 12% (inactive).
For `CCOc1cc(CNCCO)cc(Br)c1OCc1ccc(Cl)cc1Cl`, the inhibition was 11.8% (inactive).
`CCOC(=O)c1c(CSC(=N)N)n(-c2ccc(Br)cc2)c2cc(Br)c(OC(C)=O)cc12` was tested, and the inhibition was 89.3% (active).
In the case of `O=C(NC(=S)Nc1ccc(Cl)c(C(=O)O)c1)c1cccc(COc2ccccc2)c1`, the inhibition is reported as 3.5% (inactive).
`CC(C)(C)c1ccc(C(=O)Nc2ccc(C(=O)N3CCOCC3)cc2)cc1` was tested, and the inhibition was 13% (inactive).
In the case of `CCCC(=O)N(C1CC(C)C(C#N)(C#N)C1(C#N)C#N)N(C)C` (stereo not drawn), the inhibition is reported as 98.9% (active).
In the case of `CC1=CC(c2ccc(Cl)cc2)n2nc(NC(=O)c3ccccc3)nc2N1` (stereo not drawn), the inhibition is reported as 5.1% (inactive).
With `C=CCN1C=CC(=C/C=C(/C#N)C(=O)OCC)C=C1` the inhibition was 4.5% (inactive).
With `CCCN1C(=O)/C(=C/c2c(N3CCNC(=O)C3CC(=O)OC)nc3c(C)cccn3c2=O)SC1=S` (stereo not drawn) the inhibition was 46.4% (inactive).
With `CC(C)CCNC(=O)C1CC(=O)N(CCc2ccccc2)C1` (stereo not drawn) the inhibition was 3.2% (inactive).
With `O=C(Nc1ccc(-n2cnnn2)cc1)C(c1ccccc1)c1ccccc1` the inhibition was 6.3% (inactive).
For `Cc1ccc(NC(=O)COC(=O)C2CC3C=CC2C3)cc1S(=O)(=O)N1CCCCC1` (stereo not drawn), the inhibition was 64.8% (active).
In the case of `COc1ccc(NC(=O)CCCn2c(=O)[nH]c3ccccc3c2=O)cc1`, the inhibition is reported as 27.9% (inactive).
With `Cc1cccc(N=Nc2c(C)[nH]n(C(N)=S)c2=O)c1C` the inhibition was 10.8% (inactive).
For `CC(=O)Nc1ccc(S(=O)(=O)NCCC(=O)N2CCc3ccccc32)cc1`, the inhibition was 2.8% (inactive).
For `COc1cc2nc(SCC(N)=O)n(CCC3=CCCCC3)c(=O)c2cc1OC`, the inhibition was -6.5% (inactive).
For `C#CCOCCOCCOCCNc1nc(N2CCN(C(=O)[C@H](CCC(=O)O)n3cc(C(N)CC(C)C)nn3)CC2)nc(N2CCN(C(=O)[C@H](Cc3ccc(O)cc3)n3cc(C(N)[C@H](C)CC)nn3)CC2)n1` (stereo partly drawn), the inhibition was 13% (inactive).
`COc1ccc(CCn2c(C)cc(C(=O)COC(=O)c3ccc(NC(=O)CC#N)cc3)c2C)cc1` was tested, and the inhibition was -0.8% (inactive).
For `COCCN=C1N[C@@H](c2cccc(C(F)(F)F)c2)C(C(=O)OC)=C(C)N1Cc1ccccc1`, the inhibition was 31.8% (inactive).
`Cc1nc([N+](=O)[O-])cn1CC(=O)Nc1ccc(F)c(Cl)c1` was tested, and the inhibition was 1.9% (inactive).
With `CCOC(=O)C1=C(C)NC(C)=C(C(=O)OC)C1c1cccc(Cl)c1Cl` (stereo not drawn) the inhibition was 85.2% (active).
In the case of `CCc1nc(C)cn1S(=O)(=O)c1ccc([N+](=O)[O-])cc1`, the inhibition is reported as 0.5% (inactive).
`CCCCS(=O)(=O)Nc1ccc(Cc2ccncc2)cc1` was tested, and the inhibition was 14.3% (inactive).
With `COc1ccc(Cn2ccnc2SCC(=O)Nc2nnc(C)s2)cc1` the inhibition was -0.9% (inactive).
In the case of `Cc1nn(C(C)(C)C)c(OC(=O)c2ccc(Br)o2)c1Sc1ccccc1`, the inhibition is reported as -4.1% (inactive).
With `COCCN1C=C(C(=O)OC)C(c2cc3c(cc2Br)OCO3)C(C(=O)OC)=C1` the inhibition was 1% (inactive).
With `Cc1c(Br)cc(C(=O)NCCCN2CCOCC2)c(C)c1C` the inhibition was -19.3% (inactive).
`CCOc1ccc(NC(=O)c2ccccc2OCC(=O)c2ccc(C)cc2)cc1` was tested, and the inhibition was -16% (inactive).
In the case of `O=C(CCCn1c(=O)[nH]c2ccccc2c1=O)N1CCN(c2ccccn2)CC1`, the inhibition is reported as 3.9% (inactive).
In the case of `CC(C(=O)NCc1cccs1)N1C(=O)c2ccccc2C1=O` (stereo not drawn), the inhibition is reported as 17.5% (inactive).
With `O=C(CNC1CCCCC1)N1CCc2ccccc2C1` the inhibition was -1.3% (inactive).
`CCOC(=O)c1c(NC(=O)C2=C(C)NC(=S)NC2c2ccc(F)cc2F)sc(C)c1C` (stereo not drawn) was tested, and the inhibition was 10% (inactive).
With `CCn1cnc2c1c(=O)n(Cc1ccc(C(=O)OC)cc1)c(=O)n2Cc1ccccc1` the inhibition was 6% (inactive).
`CN(C)CCCN(C(=O)CCc1ccccc1)c1nc2ccc(Cl)cc2s1` was tested, and the inhibition was 75.6% (active).
`O=C(COc1cccc2cccnc12)N/N=C1\SCC(=O)N1CCc1ccccc1` was tested, and the inhibition was 14.1% (inactive).
`COc1ccc2cc(C(=O)N/N=C/c3sc4ccccc4c3O)ccc2c1` was tested, and the inhibition was 4.9% (inactive).
For `O=C(OCc1nnc(-c2ccccc2)o1)C12CC3CC(CC(Br)(C3)C1)C2`, the inhibition was 0.4% (inactive).
For `O=C(O)Cn1ncn(-c2ccc(OC(F)(F)F)cc2)c1=O`, the inhibition was 4.9% (inactive).
With `CC(=O)C(Cl)C(=O)Nc1ccccc1` (stereo not drawn) the inhibition was -8.1% (inactive).
With `Cn1c(CSCc2ccccc2Cl)n[nH]c1=S` the inhibition was -17.8% (inactive).
With `Cc1cc(O)c(C(C)C)cc1C1(c2cc(C(C)C)c(O)cc2C)OC(=O)c2ccccc21` the inhibition was 6.1% (inactive).
`CCC(=O)N1CCc2cc(Br)cc(S(=O)(=O)NCCN3CCCCC3CC)c21` (stereo not drawn) was tested, and the inhibition was 5.4% (inactive).
In the case of `O=C(Nc1ccc2c(c1)OCCO2)NC1(C(F)(F)F)Oc2ccccc2O1`, the inhibition is reported as -14.5% (inactive).
With `N=C1SCC(=O)N1c1ncc(Cc2ccccc2Cl)s1` the inhibition was 38% (inactive).
`CC(Nc1c([N+](=O)[O-])c(=O)oc2ccccc12)C(Cl)c1ccccc1` (stereo not drawn) was tested, and the inhibition was 22% (inactive).
With `O=C(N/N=C/c1ccoc1)c1ccccc1O` the inhibition was -2.7% (inactive).
In the case of `Nc1ccc(C2(c3ccc(N)cc3)OC(=O)c3ccccc32)cc1`, the inhibition is reported as 4% (inactive).
With `Cc1ccc(Nc2cc(C)nc(NCc3ccccc3)n2)cc1` the inhibition was 26.1% (inactive).
In the case of `CSc1nnc(-c2sccc2OCc2ccc(C)cc2)n1C`, the inhibition is reported as 28.1% (inactive).
With `Cc1ccc(SCC(=O)Nc2cccc(-c3nnc(-c4ccco4)o3)c2)cc1` the inhibition was 23.1% (inactive).
For `CC1(c2ccccc2)CC(C)(C)N(C(=O)c2cc([N+](=O)[O-])cc([N+](=O)[O-])c2)c2ccccc21` (stereo not drawn), the inhibition was 64.4% (active).
In the case of `COc1ccccc1-n1c(SCC(=O)Nc2cccc(C)c2)nc2c(c1=O)SCC2`, the inhibition is reported as 0.7% (inactive).
`c1ccc(CN2CCC(Nc3nc(-c4cccs4)nc4ccccc34)CC2)cc1` was tested, and the inhibition was 84.6% (active).
